# Measured values as given in paper PMC7862700, “An all-to-all approach to the identification of sequence-specific readers for epigenetic DNA modifications on cytosine”.
# How the values were obtained:
# Experiment in all cases: DAPPL (digital affinity profiling via proximity ligation, sequencing); 10 mM Tris-HCl pH 7.5, 50 mM NaCl, 1 mM DTT, 4% glycerol, room temperature, 30 min; GST-TFs on glutathione beads, 16-mer random dsDNA library, 0.1% formaldehyde crosslink after washing; high values mean tight binding
# Settings in all cases: protein: recombinant; tags: N-terminal GST; dsDNA, one strand shown
# ERF = target: T1, ERF (Homo sapiens, UniProt P50548 1-548)
# T1 sequence: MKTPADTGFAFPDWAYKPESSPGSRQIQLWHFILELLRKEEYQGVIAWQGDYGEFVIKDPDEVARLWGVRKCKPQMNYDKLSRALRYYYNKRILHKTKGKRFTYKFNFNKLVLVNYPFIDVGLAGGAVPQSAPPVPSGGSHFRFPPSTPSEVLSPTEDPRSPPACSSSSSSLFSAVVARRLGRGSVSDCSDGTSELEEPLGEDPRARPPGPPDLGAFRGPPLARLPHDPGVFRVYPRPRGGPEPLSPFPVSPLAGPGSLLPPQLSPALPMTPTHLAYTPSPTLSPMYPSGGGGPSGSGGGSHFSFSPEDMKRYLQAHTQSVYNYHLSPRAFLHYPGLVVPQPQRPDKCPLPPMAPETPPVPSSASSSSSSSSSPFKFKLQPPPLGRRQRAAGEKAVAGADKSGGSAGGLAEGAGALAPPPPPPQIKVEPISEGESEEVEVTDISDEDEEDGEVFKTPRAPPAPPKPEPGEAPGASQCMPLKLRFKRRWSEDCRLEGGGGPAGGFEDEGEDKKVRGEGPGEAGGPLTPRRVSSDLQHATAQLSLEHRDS
# How it was run: (§1)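 Beads coated with glutathione captured GST-fused human transcription factors that had been expressed in yeast, and the factors were then given DNA barcodes and pooled with a tag-only sample. The pools were incubated with 200 nmole of a random double-stranded 16-mer DNA library in Tris/NaCl/DTT/glycerol buffer for 30 min at room temperature, washed, crosslinked with 0.1% formaldehyde and proximity-ligated with BsaI/T4 ligase at 37 °C for 1 h. PCR amplification and Illumina NextSeq500 sequencing came last. Binding signal is each hexamer's read frequency for a factor divided by its frequency for the tag-only sample.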
# ETV3L = target: T2, ETV3L (Homo sapiens, UniProt Q6ZN32 1-361)
# T2 sequence: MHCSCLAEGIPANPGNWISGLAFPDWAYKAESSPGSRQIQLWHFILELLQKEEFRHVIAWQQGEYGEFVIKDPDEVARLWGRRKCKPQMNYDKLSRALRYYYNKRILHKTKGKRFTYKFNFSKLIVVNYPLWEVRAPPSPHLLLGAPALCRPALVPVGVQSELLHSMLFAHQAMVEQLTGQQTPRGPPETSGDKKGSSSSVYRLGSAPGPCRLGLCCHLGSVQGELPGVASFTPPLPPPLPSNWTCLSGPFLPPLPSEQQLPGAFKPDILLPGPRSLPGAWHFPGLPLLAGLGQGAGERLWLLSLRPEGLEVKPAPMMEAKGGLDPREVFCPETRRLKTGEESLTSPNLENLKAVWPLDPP
# How it was run: as §1
# ETS2 = target: T3, ETS2 (Homo sapiens, UniProt P15036 1-469)
# T3 sequence: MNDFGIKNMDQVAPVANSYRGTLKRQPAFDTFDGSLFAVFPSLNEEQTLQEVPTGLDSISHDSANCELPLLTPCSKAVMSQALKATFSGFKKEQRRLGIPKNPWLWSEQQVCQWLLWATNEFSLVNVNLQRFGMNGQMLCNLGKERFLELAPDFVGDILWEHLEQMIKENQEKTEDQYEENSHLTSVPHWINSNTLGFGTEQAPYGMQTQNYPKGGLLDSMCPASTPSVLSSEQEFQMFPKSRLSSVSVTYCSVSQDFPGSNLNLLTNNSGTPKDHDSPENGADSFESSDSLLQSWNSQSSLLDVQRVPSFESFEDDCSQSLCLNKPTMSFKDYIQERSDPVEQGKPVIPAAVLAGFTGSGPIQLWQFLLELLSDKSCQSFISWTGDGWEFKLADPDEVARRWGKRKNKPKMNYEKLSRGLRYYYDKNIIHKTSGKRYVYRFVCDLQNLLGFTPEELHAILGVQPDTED
# How it was run: as §1
# SPDEF = target: T4, SPDEF (Homo sapiens, UniProt O95238 1-335)
# T4 sequence: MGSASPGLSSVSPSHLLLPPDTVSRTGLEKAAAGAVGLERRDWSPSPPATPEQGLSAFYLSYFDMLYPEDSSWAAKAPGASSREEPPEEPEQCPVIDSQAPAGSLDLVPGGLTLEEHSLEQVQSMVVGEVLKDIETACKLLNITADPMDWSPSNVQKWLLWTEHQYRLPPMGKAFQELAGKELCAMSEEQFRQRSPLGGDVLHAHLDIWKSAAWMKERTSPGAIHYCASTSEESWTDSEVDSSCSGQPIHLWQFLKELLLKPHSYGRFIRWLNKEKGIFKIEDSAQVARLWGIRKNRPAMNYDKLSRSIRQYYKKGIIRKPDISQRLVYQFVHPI
# How it was run: as §1
# ETV7 = target: T5, ETV7 (Homo sapiens, UniProt Q9Y603 1-341)
# T5 sequence: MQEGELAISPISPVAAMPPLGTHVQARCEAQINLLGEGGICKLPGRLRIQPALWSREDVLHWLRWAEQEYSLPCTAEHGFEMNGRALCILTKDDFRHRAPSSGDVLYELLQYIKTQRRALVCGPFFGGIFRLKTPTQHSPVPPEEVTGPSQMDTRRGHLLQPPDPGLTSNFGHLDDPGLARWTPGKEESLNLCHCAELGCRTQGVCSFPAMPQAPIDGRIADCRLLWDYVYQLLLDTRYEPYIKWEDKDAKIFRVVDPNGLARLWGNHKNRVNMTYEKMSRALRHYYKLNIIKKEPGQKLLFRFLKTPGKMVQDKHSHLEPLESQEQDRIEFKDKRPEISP
# How it was run: as §1
# ELF5 = target: T6, ELF5 (Homo sapiens, UniProt Q9UKW6-2 1-255)
# T6 sequence: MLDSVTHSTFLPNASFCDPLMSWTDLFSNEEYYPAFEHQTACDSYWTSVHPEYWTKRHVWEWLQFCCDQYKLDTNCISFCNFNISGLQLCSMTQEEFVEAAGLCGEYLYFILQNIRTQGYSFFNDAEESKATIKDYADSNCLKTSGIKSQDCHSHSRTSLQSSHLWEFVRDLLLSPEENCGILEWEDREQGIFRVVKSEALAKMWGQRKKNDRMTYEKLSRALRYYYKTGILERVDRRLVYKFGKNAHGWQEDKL
# How it was run: as §1
# ETV3 = target: T7, ETV3 (Homo sapiens, UniProt P41162-2 1-143)
# T7 sequence: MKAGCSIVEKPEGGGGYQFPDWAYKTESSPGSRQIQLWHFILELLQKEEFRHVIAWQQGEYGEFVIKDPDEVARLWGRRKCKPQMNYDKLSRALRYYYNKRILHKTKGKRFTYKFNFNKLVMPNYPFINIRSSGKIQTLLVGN
# How it was run: as §1
# ETV6 = ETV6 (Homo sapiens, UniProt P41212 1-452)
# How it was run: as §1
# ETV6, sequence (P41212 whole entry): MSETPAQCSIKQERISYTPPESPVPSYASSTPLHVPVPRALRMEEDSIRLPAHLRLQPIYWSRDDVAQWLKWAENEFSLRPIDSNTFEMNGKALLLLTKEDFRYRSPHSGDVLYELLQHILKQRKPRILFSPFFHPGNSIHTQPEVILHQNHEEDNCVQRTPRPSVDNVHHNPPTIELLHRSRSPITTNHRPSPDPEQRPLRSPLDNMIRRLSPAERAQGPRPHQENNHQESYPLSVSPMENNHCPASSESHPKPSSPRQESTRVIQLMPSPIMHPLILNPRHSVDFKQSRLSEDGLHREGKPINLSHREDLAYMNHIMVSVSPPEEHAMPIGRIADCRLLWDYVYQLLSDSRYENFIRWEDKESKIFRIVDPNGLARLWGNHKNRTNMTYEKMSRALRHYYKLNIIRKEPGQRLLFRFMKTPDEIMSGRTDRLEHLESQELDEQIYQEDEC
Sequence,binding signal (ERF),binding signal (ETV3L),binding signal (ETS2),binding signal (SPDEF),binding signal (ETV7),binding signal (ELF5),binding signal (ETV3),binding signal (ETV6)
AAGTCT,"1.25 fold enrichment (6-mer frequency, TF over GST control)","1.14 fold enrichment (6-mer frequency, TF over GST control)","1.21 fold enrichment (6-mer frequency, TF over GST control)","1.13 fold enrichment (6-mer frequency, TF over GST control)","1.15 fold enrichment (6-mer frequency, TF over GST control)","1.23 fold enrichment (6-mer frequency, TF over GST control)","1.21 fold enrichment (6-mer frequency, TF over GST control)","1.14 fold enrichment (6-mer frequency, TF over GST control)"
CGCGCT,"1.44 fold enrichment (6-mer frequency, TF over GST control)","1.18 fold enrichment (6-mer frequency, TF over GST control)","1.25 fold enrichment (6-mer frequency, TF over GST control)","1.14 fold enrichment (6-mer frequency, TF over GST control)","1.14 fold enrichment (6-mer frequency, TF over GST control)","1.11 fold enrichment (6-mer frequency, TF over GST control)","1.17 fold enrichment (6-mer frequency, TF over GST control)","1.15 fold enrichment (6-mer frequency, TF over GST control)"
TTCAAT,"1.32 fold enrichment (6-mer frequency, TF over GST control)","1.47 fold enrichment (6-mer frequency, TF over GST control)","1.42 fold enrichment (6-mer frequency, TF over GST control)","1.32 fold enrichment (6-mer frequency, TF over GST control)","1.3 fold enrichment (6-mer frequency, TF over GST control)","1.26 fold enrichment (6-mer frequency, TF over GST control)","1.37 fold enrichment (6-mer frequency, TF over GST control)","1.35 fold enrichment (6-mer frequency, TF over GST control)"
TTCGGT,"1.18 fold enrichment (6-mer frequency, TF over GST control)","1.11 fold enrichment (6-mer frequency, TF over GST control)","1.16 fold enrichment (6-mer frequency, TF over GST control)","1.13 fold enrichment (6-mer frequency, TF over GST control)","1.15 fold enrichment (6-mer frequency, TF over GST control)","1.06 fold enrichment (6-mer frequency, TF over GST control)","1.07 fold enrichment (6-mer frequency, TF over GST control)","1.22 fold enrichment (6-mer frequency, TF over GST control)"
TCTCAG,"1.26 fold enrichment (6-mer frequency, TF over GST control)","1.26 fold enrichment (6-mer frequency, TF over GST control)","1.37 fold enrichment (6-mer frequency, TF over GST control)","1.33 fold enrichment (6-mer frequency, TF over GST control)","1.26 fold enrichment (6-mer frequency, TF over GST control)","1.31 fold enrichment (6-mer frequency, TF over GST control)","1.43 fold enrichment (6-mer frequency, TF over GST control)","1.34 fold enrichment (6-mer frequency, TF over GST control)"
TTATAC,"1.55 fold enrichment (6-mer frequency, TF over GST control)","1.39 fold enrichment (6-mer frequency, TF over GST control)","1.42 fold enrichment (6-mer frequency, TF over GST control)","1.38 fold enrichment (6-mer frequency, TF over GST control)","1.53 fold enrichment (6-mer frequency, TF over GST control)","1.39 fold enrichment (6-mer frequency, TF over GST control)","1.37 fold enrichment (6-mer frequency, TF over GST control)","1.42 fold enrichment (6-mer frequency, TF over GST control)"
AATGTT,"1.61 fold enrichment (6-mer frequency, TF over GST control)","1.56 fold enrichment (6-mer frequency, TF over GST control)","1.56 fold enrichment (6-mer frequency, TF over GST control)","1.44 fold enrichment (6-mer frequency, TF over GST control)","1.68 fold enrichment (6-mer frequency, TF over GST control)","1.62 fold enrichment (6-mer frequency, TF over GST control)","1.61 fold enrichment (6-mer frequency, TF over GST control)","1.63 fold enrichment (6-mer frequency, TF over GST control)"
TTGTAA,"1.36 fold enrichment (6-mer frequency, TF over GST control)","1.32 fold enrichment (6-mer frequency, TF over GST control)","1.23 fold enrichment (6-mer frequency, TF over GST control)","1.26 fold enrichment (6-mer frequency, TF over GST control)","1.27 fold enrichment (6-mer frequency, TF over GST control)","1.26 fold enrichment (6-mer frequency, TF over GST control)","1.3 fold enrichment (6-mer frequency, TF over GST control)","1.28 fold enrichment (6-mer frequency, TF over GST control)"
